From PubChem BioAssay AID624053 (National Center for Advancing Translational Sciences (NCATS), 2012)
Calls of active or inactive are those of the source.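 The calls were made as follows: active = neuropeptide S receptor blocker with IC50 at or below 10 µM; inconclusive = IC50 above 10 µM but below 20 µM; inactive = IC50 of 20 µM or more.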

What follows are molecules tested against Neuropeptide S receptor (Homo sapiens) (UniProt Q6W5P4) (assay: qHTS for Antagonists of the Neuropeptide S Receptor: SAR in ERK). Conditions: CHO-NPSR cells, NPS-induced pERK1/2 HTRF.
Chain of Neuropeptide S receptor (Homo sapiens) (Q6W5P4 whole entry, looked up): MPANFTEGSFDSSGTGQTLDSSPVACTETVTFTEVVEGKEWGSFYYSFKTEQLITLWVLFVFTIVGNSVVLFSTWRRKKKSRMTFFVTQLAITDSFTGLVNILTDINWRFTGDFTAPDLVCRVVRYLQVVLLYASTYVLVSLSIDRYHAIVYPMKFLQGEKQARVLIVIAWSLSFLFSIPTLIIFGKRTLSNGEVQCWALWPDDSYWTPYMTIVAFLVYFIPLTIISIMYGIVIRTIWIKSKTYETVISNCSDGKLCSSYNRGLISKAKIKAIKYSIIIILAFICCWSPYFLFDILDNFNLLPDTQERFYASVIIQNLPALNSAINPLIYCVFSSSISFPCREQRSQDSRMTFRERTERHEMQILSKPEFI
Description: Neuropeptide S receptor (NPSR), previously known as GPR154, is a recently de-orphanized G protein coupled receptor. Its endogenous ligand is the 20 amino acids peptide Neuropeptide S (NPS). […] NPS and its receptor are found in various tissues. Specifically they are highly expressed in brain areas that have been implicated in modulation of arousal, stress and anxiety. Central administration of NPS in mice produces an unusual profile of activity by inducing wakefulness and arousal, while at the same time suppressing anxiety. Therefore, NPSR may represent a novel drug target for the treatment of sleep and anxiety disorders. To identify NPSR antagonists, we developed a cell-based assay with transfected NPS receptor. NPS can stimulate the production of cAMP as well as release intracellular calcium in Chinese hamster ovary cells stably expressing NPS receptor. This change in intracellular calcium can be detected using a calcium indicator dye on a calcium imaging plate reader system (FDSS). […] Reinscheid et al. have demonstarted that the binding of NPS to NPSR activates the phosphorylation of the MAPK extracellular regulated kinase (ERK). Thus NPSR antagonists of ERK activation should reduce ERK phosphorlyation is a dose dependent manner NIH Chemical Genomics Center [NCGC] NIH Molecular Libraries Probe Production centers Network [MLPCN] MLPCN Grant: DA026210 Assay Submitter (PI): Heilig, Markus Alexander
Intracellular pERK1/2 levels were measured using a time-resolved fluorescence resonance energy transfer (TR-FRET) assay by a HTRF Cellul'erk kit (Cisbio, MA). The CHO cells overexpressing NPSR were seeded at 200 microL/well with 25,000 cells in white, tissue culture treated clear bottom 96-well plates (Greiner Bio-One, NC). Following overnight incubation at 37 masculineC with 5% CO2, the growth medium was replaced with 100 microL /well Opti-MEM medium (ATCC, VA) and incubated at 37 degrees C with 5% CO2 for an additional 4 hours. The compounds prepared in 100% DMSO were added to assay plates at 1 microL/well. The assay plates were incubated for 10 min at 37 degrees C with 5% CO2 and NPS solution (2 nM NPS peptide prepared in the Opti-MEM medium with 0.2 % BSA and 0.005 % Tweeen-20) was then added at 100 microL/well. After a 20 min incubation at 37 degrees C with 5% CO2, the media was aspirated and the place plates were placed on ice for 5 min followed by the addition of 50 microL/well of 1 cell lyses solution. The plates were then incubated at room temperature while gently rocking (for mixing) for 15 min. […] After overnight incubation at room temperature in the dark, the plates were measured using the EnVision plate reader similarly as that of cAMP assay.
In the case of `CCC(C)(CCN1CCOCC1)N(Cc1cc2ccccc2n(C)c1=O)C(=O)C1CCCCC1` (centres undefined), the IC50 was 9 nM (active). `Cc1c(P(=S)(c2ccccc2)c2ccccc2)[n+]2ccccc2n1C/C=C/c1ccccc1` was tested, and the IC50 was 9.3 nM (active). For `COc1ccc(C2c3c(ncn(CCN4CCOCC4)c3=N)Oc3ccc4ccccc4c32)cc1OC` (centres undefined), the IC50 was 59.7 nM (active). With `O=C1OC(c2ccccc2)(c2ccccc2)N2CCN(C(=O)NCc3ccc(F)cc3)CC12` (centres undefined) the IC50 was 15.8 nM (active).
